In the supplement of paper PMC11624193, “Coupling cellular drug-target engagement to downstream pharmacology with CeTEAM” (Nature Communications, 2024):
Structures can show the parent of a compound that is named as a salt. A number with no mark means an inactive call.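 How the source made its calls: active = log2 fold change beyond 2 SD from the library mean after excluding viability outliers; inactive = within 2 SD.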

Target: PARP1 L713F-nLuc biosensor (HCT116) (UniProt P09874)
Test: PARP1 L713F-nLuc/akaLuc ratio relative to DMSO control (biosensor stabilization) (fold change); higher = more PARP1 biosensor stabilization (target engagement / stabilizer), active = hit call of the paper
Conditions: 24 h
[1] = stock concentration (mM; final µM = stock mM x 1): 2
[2] = stock concentration (mM; final µM = stock mM x 1): 10

Sequence of PARP1 L713F-nLuc biosensor (HCT116) (P09874 whole entry L713F, looked up): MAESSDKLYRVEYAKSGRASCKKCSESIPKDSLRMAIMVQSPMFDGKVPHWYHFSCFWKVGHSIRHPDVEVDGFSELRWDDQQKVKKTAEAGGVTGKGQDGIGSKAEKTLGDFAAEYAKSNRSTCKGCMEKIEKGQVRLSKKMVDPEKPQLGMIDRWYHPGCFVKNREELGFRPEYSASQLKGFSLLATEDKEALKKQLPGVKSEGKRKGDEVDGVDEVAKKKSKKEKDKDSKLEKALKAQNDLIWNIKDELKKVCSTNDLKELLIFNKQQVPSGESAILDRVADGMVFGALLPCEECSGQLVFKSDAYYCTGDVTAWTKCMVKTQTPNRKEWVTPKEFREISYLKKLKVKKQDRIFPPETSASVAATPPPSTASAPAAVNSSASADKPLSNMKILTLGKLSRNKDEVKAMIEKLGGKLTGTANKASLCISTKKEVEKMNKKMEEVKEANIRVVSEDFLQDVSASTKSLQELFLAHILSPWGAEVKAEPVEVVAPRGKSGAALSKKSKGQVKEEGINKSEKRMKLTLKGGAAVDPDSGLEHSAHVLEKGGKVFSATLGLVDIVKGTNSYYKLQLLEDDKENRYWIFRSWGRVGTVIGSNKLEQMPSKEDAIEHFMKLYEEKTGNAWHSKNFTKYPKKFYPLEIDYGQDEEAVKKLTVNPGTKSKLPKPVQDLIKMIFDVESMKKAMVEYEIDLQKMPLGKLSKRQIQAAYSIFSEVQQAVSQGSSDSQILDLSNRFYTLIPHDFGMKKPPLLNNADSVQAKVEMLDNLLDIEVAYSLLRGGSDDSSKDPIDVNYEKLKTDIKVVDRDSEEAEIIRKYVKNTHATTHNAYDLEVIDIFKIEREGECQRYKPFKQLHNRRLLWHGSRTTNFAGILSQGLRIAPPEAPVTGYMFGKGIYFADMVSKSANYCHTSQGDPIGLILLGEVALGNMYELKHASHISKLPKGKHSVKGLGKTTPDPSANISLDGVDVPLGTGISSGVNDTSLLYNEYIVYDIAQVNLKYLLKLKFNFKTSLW

Structure (SMILES)	PARP1 L713F-nLuc/akaLuc ratio [1]	PARP1 L713F-nLuc/akaLuc ratio [2]
CCN(c1cc(-c2ccc(CN3CCOCC3)cc2)cc(C(=O)NCc2c(C)cc(C)[nH]c2=O)c1C)C1CCOCC1 [Tazemetostat (EPZ-6438)]	1.21	–
CN(C(=O)c1ccc(F)cc1C(F)(F)F)C1CCN(c2nnc(-c3ccnn3C)c3ccccc23)CC1	1.11	–
CCc1cc(O)c(F)cc1-c1ccc2c(-c3nc4c([nH]3)CN(C3CCN(C)CC3)CC4)n[nH]c2c1 [JAK-IN-5 (hydrochloride)]	0.581	–
CCC(C)n1ncn(-c2ccc(N3CCN(c4ccc(OCC5COC(Cn6cncn6)(c6ccc(Cl)cc6Cl)O5)cc4)CC3)cc2)c1=O (stereo not drawn) [Itraconazole]	0.872	–
CCc1c(N(CC)C2CCOCC2)cc2oc(C3CCN(C(C)C)CC3)cc2c1C(=O)NCc1c(C)cc(C)[nH]c1=O	0.847	–
Cn1cc(-c2cnn3c(N)c(Br)c([C@@H]4CCCNC4)nc23)cn1	2.66	–
CC(C)Cn1cnc2c(N)nc3ccccc3c21 [Imiquimod]	1.02	–
CC(C)Nc1cc(-c2c[nH]c(C(=O)N[C@H](CO)c3cccc(Cl)c3)c2)c(Cl)cn1	–	0.364
N[C@H]1CC[C@H](N[C@@H]2C[C@H]2c2ccccc2)CC1 [Iadademstat (dihydrochloride)]	–	1.06
N#CCC1(n2cc(-c3ncnc4[nH]ccc34)cn2)CN(C2CCN(C(=O)c3ccnc(C(F)(F)F)c3F)CC2)C1 [Itacitinib adipate]	–	1.05
NNc1nncc2ccccc12 [Hydralazine (hydrochloride)]	–	0.617
O=C(c1ccc(Cl)cc1Cl)n1nnc2ccccc21	–	0.91
Cn1cc(C(N)=O)ccc1=O [Nudifloramide]	–	0.909
Cc1c(-c2cnccn2)ssc1=S [Oltipraz]	–	0.846
N#CCC1(n2cc(-c3ncnc4[nH]ccc34)cn2)CN(C2CCN(C(=O)c3ccnc(C(F)(F)F)c3F)CC2)C1 [Itacitinib]	–	0.6
CC(C)[C@@](C)(O)[C@@H]1CN(c2nc(-c3[nH]nc4ncccc34)c(F)cc2Cl)CCN1	–	0.823
CC1(C)C(=O)NC2=C1C(=O)C(=O)c1ccccc12	–	0.888
C=CC(=O)Nc1cc2c(Nc3ccc(F)c(Cl)c3)ncnc2cc1OCCCN1CCOCC1 [Canertinib (CI-1033)]	1.01	–
CCN1CCN(Cc2ccc(Nc3ncc(F)c(-c4cc(F)c5nc(C)n(C(C)C)c5c4)n3)nc2)CC1 [Abemaciclib]	–	0.621
Cc1nn(C)c(COc2ccc(N3CCN(S(=O)(=O)N(C)C)CC3)cc2)c1-c1cccc2c(CCCOc3cccc4ccccc34)c(C(=O)O)n(CCN3CCOCC3)c12	1.04	–
CC(C)(C)NC(=O)[C@H]1CC[C@H]2[C@@H]3CC[C@H]4NC(=O)C=C[C@]4(C)[C@H]3CC[C@]12C [Finasteride]	–	1.22
CN(C)C(=N)NC(=N)N [Metformin (hydrochloride)]	–	0.94
N=C(N)NC(=N)NCCc1ccccc1 [Phenformin (hydrochloride)]	–	0.696

Structure (SMILES)	PARP1 L713F-nLuc/akaLuc ratio [1]	PARP1 L713F-nLuc/akaLuc ratio [2]
Cn1cc(C[C@@H](N)C(=O)O)c2ccccc21 [Indoximod (NLG-8189?]	0.857	–
CC[C@@H]1CN(C(=O)NCC(F)(F)F)C[C@@H]1c1cnc2cnc3[nH]ccc3n12 [Upadacitinib]	–	1.32
Cc1cnc(-c2ccccc2C(C)C)nc1NCc1ccc(-n2ccnn2)cc1	–	0.718
C[C@@H](NC(=O)c1ncnc(N)c1Cl)c1ncc(C(=O)Nc2cc(C(F)(F)F)c(Cl)cn2)s1	–	0.886
CCN(C(=O)c1ccccc1OC)c1cc2c(cc1N1CCNC[C@H]1C)n(C)c(=O)n2C	–	0.597
CN(C)C(=O)c1ccc(S(=O)(=O)c2ccc(NC(=O)[C@@](C)(O)C(F)(F)F)c(Cl)c2)cc1	–	1.12
CC(CCc1ccccn1)(CCc1ccccn1)C(=O)c1ccccc1	–	1.27
CCN(CCN(C)C)C(=O)CNCc1cc(C(N)=O)ccn1 [KDOAM-25 (citrate)]	–	1.15
CCCS(=O)(=O)N[C@H]1C[C@@H](N(C)c2ncnc3[nH]ccc23)C1 [Abrocitinib]	–	0.869
Cc1cc(Nc2cc(N3CCN(C)CC3)nc(Sc3ccc(NC(=O)C4CC4)cc3)n2)n[nH]1 [Tozasertib]	–	0.774
COc1cc2/c(=N/c3ccc(Br)cc3F)nc[nH]c2cc1OCC1CCN(C)CC1 [Vandetanib (ZD6474)]	0.748	–
CC(C)[C@H]1C(=O)N[C@@H](CCCN=C(N)N)C(=O)NCC(=O)N[C@@H](CC(=O)O)C(=O)N[C@H](Cc2ccccc2)C(=O)N1C	–	0.738
COc1ccc(Cn2ccc3ccc(C(=O)NO)cc32)cc1	–	1.04
CO[C@H]1C[C@@H]2CC[C@@H](C)[C@@](O)(O2)C(=O)C(=O)N2CCCC[C@H]2C(=O)O[C@H]([C@H](C)C[C@@H]2CC[C@@H](O)[C@H](OC)C2)CC(=O)[C@H](C)/C=C(\C)[C@@H](O)[C@@H](OC)C(=O)[C@H](C)C[C@H](C)/C=C/C=C/C=C/1C [Rapamycin (Sirolimus)]	–	0.6
COc1cccc2c1c(O)c(C(=O)N(C)c1ccc(C(F)(F)F)cc1)c(=O)n2C [Tasquinimod]	–	1.12
CC[C@@](C)(Nc1ccnc(-c2c[nH]c3ncccc23)n1)C(=O)NCC(F)(F)F [Decernotinib]	–	0.707
COc1cc(C=CC(=O)O)cc(OC)c1O (stereo in doubt) [Sinapinic acid]	–	0.83
Cc1cc2c(F)c(Oc3ncnn4cc(OC[C@@H](C)O)c(C)c34)ccc2[nH]1	–	0.898
Cc1c(Cn2c(C)nc3c(C(=O)O)cc(N4CCOCC4)cc32)cccc1C(F)(F)F	–	1.38
CCS(=O)(=O)N1CCC([C@@H](C)n2c(C)c(C(=O)NCc3c(OC)cc(C)[nH]c3=O)c3ccccc32)CC1	–	1.51
CC(C)(Oc1ccc(Cl)cc1)C(=O)Nc1ccc(OCc2ccc(C#N)cc2)cc1 [AMPK activator 4]	–	1.2
Nc1nc2cc(-c3ccc4ncc(C(=O)N5CCOCC5)n4c3)ccc2o1 [Serabelisib (INK-1117,MLN-1117,TAK-117)]	–	1.31
O=C(Nc1ccc(C(F)(F)F)cc1)Nc1ccc(S(=O)(=O)N2CCC[C@H]2C(=O)Nc2ccccc2)cc1	–	0.728

Structure (SMILES)	PARP1 L713F-nLuc/akaLuc ratio [1]	PARP1 L713F-nLuc/akaLuc ratio [2]
N=C(NC(=N)N1CCCC1)Nc1ccc(OC(F)(F)F)cc1	–	1.01
CC(C)NC(=O)COc1cccc(-c2nc(Nc3ccc4[nH]ncc4c3)c3ccccc3n2)c1	–	0.38
OC(COc1ccc(C(F)(F)F)cc1)CN(Cc1ccccc1)Cc1ccccc1 (stereo not drawn)	–	1.03
Cc1cc(C)c(CN2CCc3c(Cl)cc(-c4c(C)noc4C)c(Cl)c3C2=O)c(=O)[nH]1	–	0.881
O=C(CCCCCCC(=O)NO)NO [Suberoyl bis-hydroxamic acid]	–	0.788
O=C(/C=C/c1ccc(O)c(O)c1)c1ccc(O[C@@H]2O[C@H](CO)[C@@H](O)[C@H](O)[C@H]2O)c(O)c1O [Marein]	–	0.984
C[C@H](Nc1cc(-c2cnn(C)c2)cc(Nc2cnccn2)n1)c1ccc(F)cc1 [Ilginatinib hydrochloride]	–	0.281 (active)
C#Cc1cccc(Nc2ncnc3cc(OCCOC)c(OCCOC)cc23)c1 [Erlotinib]	–	0.565
O=C(Nc1cccc(Nc2nccc(Nc3cccc(C(F)(F)F)c3)n2)c1)C1CC1 [Aurora kinase inhibitor-3]	–	1.49
Oc1cc(O)c2c(c1)OC1(c3ccc(O)c(O)c3)Oc3cc(O)c4c(c3C2C1O)OC(c1ccc(O)c(O)c1)C(O)C4 (stereo not drawn) [Procyanidin A1]	–	1.43
COc1cc(Nc2ncc(F)c(Nc3ccc4c(n3)N(COP(=O)(O)O)C(=O)C(C)(C)O4)n2)cc(OC)c1OC [Fostamatinib (R788)]	–	0.614
Cn1cnc2c(F)c(Nc3ccc(Br)cc3F)c(C(=O)NOCCO)cc21	–	0.546
Nc1nc2[nH]cnc2c(=S)[nH]1 [Thioguanine]	–	1.03
COc1cc2c(cc1OC)-c1c(C)c3ccc(OC)c(OC)c3c[n+]1CC2 [Dehydrocorydaline]	–	0.741
CCCc1cc(C)[nH]c(=O)c1CNC(=O)c1cc(-c2ccc(N3CCN(C(C)C)CC3)nc2)cc2c1cnn2C(C)C	–	0.862
O=C(NO)c1ccc(CN2CCCc3cc(Cl)ccc32)cc1	–	1.01
O=C(NNS(=O)(=O)c1ccccc1)c1cc(-c2ccnnc2)ccc1F	–	1.16
CCOC(=O)c1c[nH]c2c(ccc3cccnc32)c1=O [1,4-DPCA ethyl ester]	–	1.19
NCCNS(=O)(=O)c1cccc2c(Cl)cccc12 [A-3 (hydrochloride)]	–	0.846
CCOc1ccn(-c2ccc(F)cc2)c(=O)c1C(=O)Nc1ccc(Oc2ccnc(N)c2Cl)c(F)c1	–	1
Cc1cnc(Nc2ccc(OCCN3CCCC3)cc2)nc1Nc1cccc(S(=O)(=O)NC(C)(C)C)c1 [Fedratinib]	–	0.694
O=C1C(Cl)=C(NCCN2CCOCC2)C(=O)c2ncccc21	–	0.636
